Source: PubChem BioAssay AID1159580 (chemical genetic matrix, 2015)
The campaign covered roughly 5,500 compounds. About 2,000 (36%) were called active. Another 18% or so got no clear call; they are omitted. Rule as the data show it: active = normalized growth mostly below about 0.91 (no sharp cut-off); inconclusive = no clear call, values can overlap the other calls; inactive = mostly above about 0.92. Some of the results follow.

Experiment: chemical genetic growth profiling, strain panel (AID 1159580);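 also: tested at 20 µM; growth read once vehicle control cultures reached saturation at 30 °C; 1 = growth at the plate median or of vehicle wells; lower values mean less growth of the strain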
Details: growth OD

Measured: normalized growth

Nc1ccc(S(=O)(=O)Nc2nccs2)cc1
inactive: S. cerevisiae deletion strains, locus YJR075W, strain HOC1, stronger effect = lower value 1.01 | S. cerevisiae deletion strains, locus YKL009W, strain mrt4, stronger effect = lower value 0.999 | S. cerevisiae deletion strains, locus YKL068W, stronger effect = lower value 0.99 | S. cerevisiae deletion strains, locus YKL085W, strain MDH1 (second series), stronger effect = lower value 0.99 | S. cerevisiae deletion strains, locus YKL085W, strain MDH1, stronger effect = lower value 0.99 | S. cerevisiae deletion strains, locus YKL160W, strain elf1, stronger effect = lower value 1.02 | S. cerevisiae deletion strains, locus YKL190W, strain CNB1, stronger effect = lower value 1.01 | S. cerevisiae deletion strains, locus YKR001C, strain vps1, stronger effect = lower value 1.02 | S. cerevisiae deletion strains, locus YKR026C, strain gcn3, stronger effect = lower value 1.01 | S. cerevisiae deletion strains, locus YKR091W, strain srl3, stronger effect = lower value 1.01 | S. cerevisiae deletion strains, locus YLL001W, strain dnm1, stronger effect = lower value 1.02 | S. cerevisiae deletion strains, locus YLL026W, stronger effect = lower value 1.02 | S. cerevisiae deletion strains, locus YLL041C, strain sdh2, stronger effect = lower value 1.01 | S. cerevisiae deletion strains, locus YLR027C, strain aat2, stronger effect = lower value 1.02 | S. cerevisiae deletion strains, locus YLR039C, strain RIC1, stronger effect = lower value 1.04 | S. cerevisiae deletion strains, locus YLR058C, strain SHM2, stronger effect = lower value 1.01 | S. cerevisiae deletion strains, locus YLR102C, strain apc9, stronger effect = lower value 0.995 | S. cerevisiae deletion strains, locus YLR113W, strain HOG1, stronger effect = lower value 1.02 | S. cerevisiae deletion strains, locus YLR221C, strain rsa3, stronger effect = lower value 1 | S. cerevisiae deletion strains, locus YLR258W, strain gsy2, stronger effect = lower value 1.01 | S. cerevisiae deletion strains, locus YLR262C, strain YPT6 (second series), stronger effect = lower value 1.03 | S. cerevisiae deletion strains, locus YLR262C, strain YPT6, stronger effect = lower value 1.05 | S. cerevisiae deletion strains, locus YLR268W, strain sec22, stronger effect = lower value 0.948 | S. cerevisiae deletion strains, locus YLR320W, strain mms22, stronger effect = lower value 0.992 | S. cerevisiae deletion strains, locus YLR330W, strain CHS5, stronger effect = lower value 1.01 | S. cerevisiae deletion strains, locus YLR342W, strain FKS1 (second series), stronger effect = lower value 1.03 | S. cerevisiae deletion strains, locus YLR342W, strain FKS1, stronger effect = lower value 1.01 | S. cerevisiae deletion strains, locus YLR357W, strain rsc2, stronger effect = lower value 1.02 | S. cerevisiae deletion strains, locus YLR370C, strain arc18, stronger effect = lower value 1.02 | S. cerevisiae deletion strains, locus YLR371W, strain rom2, stronger effect = lower value 0.996 | S. cerevisiae deletion strains, locus YLR384C, strain iki3, stronger effect = lower value 1.02 | S. cerevisiae deletion strains, locus YLR418C, strain cdc73, stronger effect = lower value 0.997 | S. cerevisiae deletion strains, locus YML016C, strain PPZ1, stronger effect = lower value 1.01 | S. cerevisiae deletion strains, locus YML032C, strain rad52, stronger effect = lower value 0.98 | S. cerevisiae deletion strains, locus YML120C, strain ndi1, stronger effect = lower value 1.02 | S. cerevisiae deletion strains, locus YML124C, strain tub3, stronger effect = lower value 0.997 | S. cerevisiae deletion strains, locus YMR058W, strain fet3, stronger effect = lower value 1.02 | S. cerevisiae deletion strains, locus YMR078C, strain ctf18, stronger effect = lower value 0.994 | S. cerevisiae deletion strains, locus YMR125W, strain sto1, stronger effect = lower value 1 | S. cerevisiae deletion strains, locus YMR129W, stronger effect = lower value 1.01 | S. cerevisiae deletion strains, locus YMR205C, strain PFK2, stronger effect = lower value 1 | S. cerevisiae deletion strains, locus YMR223W, strain ubp8, stronger effect = lower value 1.01 | S. cerevisiae deletion strains, locus YMR231W, strain pep5, stronger effect = lower value 1.01 | S. cerevisiae deletion strains, locus YMR263W, strain SAP30, stronger effect = lower value 1.01 | S. cerevisiae deletion strains, locus YMR307W, strain GAS1, stronger effect = lower value 0.995 | S. cerevisiae deletion strains, locus YNL067W, strain RPL9B, stronger effect = lower value 1.02 | S. cerevisiae deletion strains, locus YNL071W, strain lat1, stronger effect = lower value 1.01 | S. cerevisiae deletion strains, locus YNL128W, strain TEP1, stronger effect = lower value 1.01 | S. cerevisiae deletion strains, locus YNL153C, strain GIM3, stronger effect = lower value 1 | S. cerevisiae deletion strains, locus YNL183C, strain NPR1, stronger effect = lower value 0.948 | S. cerevisiae deletion strains, locus YNL209W, strain ssb2, stronger effect = lower value 1.02 | S. cerevisiae deletion strains, locus YNL233W, strain BNI4, stronger effect = lower value 0.99 | S. cerevisiae deletion strains, locus YNL248C, strain rpa49, stronger effect = lower value 0.998 | S. cerevisiae deletion strains, locus YNL250W, strain rad50, stronger effect = lower value 0.989 | S. cerevisiae deletion strains, locus YNL271C, strain bni1, stronger effect = lower value 0.992 | S. cerevisiae deletion strains, locus YNL298W, strain CLA4, stronger effect = lower value 1 | S. cerevisiae deletion strains, locus YNL307C, strain MCK1, stronger effect = lower value 0.995 | S. cerevisiae deletion strains, locus YNL322C, strain KRE1 (second series), stronger effect = lower value 1.02 | S. cerevisiae deletion strains, locus YNL322C, strain KRE1, stronger effect = lower value 1.01 | S. cerevisiae deletion strains, locus YNR049C, strain mso1, stronger effect = lower value 1.01 | S. cerevisiae deletion strains, locus YNR052C, strain pop2, stronger effect = lower value 1 | S. cerevisiae deletion strains, locus YOL006C, strain TOP1, stronger effect = lower value 1.01 | S. cerevisiae deletion strains, locus YOL012C, strain htz1 1.03 | S. cerevisiae deletion strains, locus YOL147C, strain pex11, stronger effect = lower value 0.992 | S. cerevisiae deletion strains, locus YOR001W, strain rrp6, stronger effect = lower value 1.03 | S. cerevisiae deletion strains, locus YOR061W, strain CKA2, stronger effect = lower value 1.01 | S. cerevisiae deletion strains, locus YOR069W, strain VPS5, stronger effect = lower value 1.01 | S. cerevisiae deletion strains, locus YOR070C, strain gyp1, stronger effect = lower value 1 | S. cerevisiae deletion strains, locus YOR080W, strain dia2, stronger effect = lower value 1.01 | S. cerevisiae deletion strains, locus YOR083W, strain WHI5, stronger effect = lower value 0.98 | S. cerevisiae deletion strains, locus YOR106W, strain vam3, stronger effect = lower value 1.04 | S. cerevisiae deletion strains, locus YOR136W, strain idh2, stronger effect = lower value 0.993 | S. cerevisiae deletion strains, locus YOR144C, strain elg1, stronger effect = lower value 1 | S. cerevisiae deletion strains, locus YOR184W, strain ser1, stronger effect = lower value 1 | S. cerevisiae deletion strains, locus YOR231W, strain MKK1, stronger effect = lower value 1.05 | S. cerevisiae deletion strains, locus YOR265W, strain rbl2, stronger effect = lower value 1.02 | S. cerevisiae deletion strains, locus YOR270C, strain vph1, stronger effect = lower value 1.03 | S. cerevisiae deletion strains, locus YOR290C, strain snf2, stronger effect = lower value 0.997 | S. cerevisiae deletion strains, locus YOR316C, strain cot1, stronger effect = lower value 0.999 | S. cerevisiae deletion strains, locus YPL051W, strain arl3, stronger effect = lower value 1.02 | S. cerevisiae deletion strains, locus YPL055C, strain LGE1, stronger effect = lower value 1.02 | S. cerevisiae deletion strains, locus YPL078C, strain atp4, stronger effect = lower value 1.02 | S. cerevisiae deletion strains, locus YPL106C, strain sse1, stronger effect = lower value 1.03 | S. cerevisiae deletion strains, locus YPL240C, strain hsp82, stronger effect = lower value 1.03 | S. cerevisiae deletion strains, locus YPL241C, strain CIN2, stronger effect = lower value 1.01 | S. cerevisiae deletion strains, locus YPL256C, strain CLN2, stronger effect = lower value 1.02 | S. cerevisiae deletion strains, locus YPR119W, strain clb2, stronger effect = lower value 0.992 | S. cerevisiae deletion strains, locus YPR141C, strain kar3, stronger effect = lower value 0.996 | S. cerevisiae deletion strains, locus YPR163C, strain tif3, stronger effect = lower value 1 | S. cerevisiae deletion strains, locus YPR167C, strain met16, stronger effect = lower value 1 | S. cerevisiae deletion strains, strain wtn01, stronger effect = lower value 0.997 | S. cerevisiae strains, strain wild type, stronger effect = lower value 0.997
